Test results reported in PubChem BioAssay (NCI).
Values joined by “and” are separate entries in the source; they are usually repeats but may differ in a detail not shown here. Identical values can stand only once. This is part of a sample that, as a whole, favours compounds with a hit. Of some 79,000 tested, about 15% had one in any assay. Active and inactive are the calls of the source. Cut-off read from the data, not from the text of the source: active = growth inhibition above about 70%; inactive = the rest.

Key:
[1] = NCI Yeast Anticancer Drug Screen. Data for the rad50 strain (AID 155);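 note: 0% = growth of vehicle-only cultures of the same strain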; conditions: S. cerevisiae rad50 strain growth inhibition, stronger effect = higher value
Summary of the method: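 A DNA repair-deficient yeast mutant serves as the test organism; compound-induced growth inhibition is calculated against vehicle-treated cells.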

[2] = NCI Yeast Anticancer Drug Screen. Data for the mec2-1 strain (AID 157); conditions: S. cerevisiae mec2-1 strain, stronger effect = higher value
Summary of the method: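 Readout is yeast growth inhibition, normalised to vehicle-treated controls, in the mec2-1 strain exposed to compound.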

[3] = NCI Yeast Anticancer Drug Screen. Data for the sgs1 mgt1 strain (AID 161);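 note: 0% = growth of cultures given vehicle only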; conditions: S. cerevisiae sgs1 mgt1 strain, stronger effect = higher value
Summary of the method: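 Compounds are added to genetically altered yeast, and growth is compared with cultures given vehicle alone to give percent inhibition.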

[4] = NCI Yeast Anticancer Drug Screen. Data for the cln2 rad14 strain (AID 165);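 note: 0% = growth equal to vehicle treated cultures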; conditions: S. cerevisiae cln2 rad14 strain, stronger effect = higher value
Summary of the method: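 Relative to vehicle controls, growth inhibition of compound-treated cln2 rad14 yeast was recorded.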

[5] = NCI Yeast Anticancer Drug Screen. Data for the bub3 strain (AID 167); conditions: S. cerevisiae bub3 mutant strain, stronger effect = higher value
Summary of the method: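 Inhibition values come from growth of compound-treated mutant yeast normalised to vehicle-treated controls.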

[6] = NCI Yeast Anticancer Drug Screen. Data for the mlh1 rad18 strain (AID 175); conditions: S. cerevisiae mlh1 rad18 strain growth inhibition, stronger effect = higher value
Summary of the method: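 Test agents were incubated with a yeast strain of defined genotype (DNA damage repair defect). Inhibition of growth was derived by comparison with vehicle-exposed cultures.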

[7] = NCI Yeast Anticancer Drug Screen. Data for the wt1 strain (AID 149);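 note: 0% = growth of vehicle-treated wt1 cultures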; conditions: S. cerevisiae wt1 strain (SPY 50644) growth inhibition, stronger effect = higher value
Summary of the method: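 Vehicle-normalised growth inhibition; strain wt1; compound exposure.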

[8] = NCI Yeast Anticancer Drug Screen. Data for the rad50EPP+ strain (AID 151);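 note: 0% = growth of vehicle-treated control cultures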; conditions: S. cerevisiae rad50 mutant strain, stronger effect = higher value
Summary of the method: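 Exposing the rad50EPP+ strain to each compound, growth was compared with vehicle-only cultures to give inhibition.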

[9] = NCI Yeast Anticancer Drug Screen. Data for the CLN2oe strain (AID 163);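 note: 0% = growth of vehicle-only control cultures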; conditions: S. cerevisiae CLN2oe strain, stronger effect = higher value
Summary of the method: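 Values reflect how much compound exposure reduced yeast growth, referenced to vehicle-exposed cells. Assay organism is a strain with a defined genetic change affecting cell-cycle control.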

[10] = NCI Yeast Anticancer Drug Screen. Data for the wt2 strain (AID 169);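 note: 0% = growth of vehicle-treated yeast cultures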; conditions: S. cerevisiae wt2 strain growth inhibition, stronger effect = higher value
Summary of the method: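 Values express reduction in yeast growth under compound treatment, referenced to vehicle-treated cells.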

[11] = NCI Yeast Anticancer Drug Screen. Data for the mlh1 strain (AID 171);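 note: 0% = growth of vehicle-treated control cultures of the same strain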; conditions: S. cerevisiae mlh1 strain growth inhibition, stronger effect = higher value
Summary of the method: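 Steps: expose the defined-mutant yeast strain to compound; expose a parallel culture to vehicle; measure growth; express compound effect as inhibition relative to the vehicle culture.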

[12] = NCI Yeast Anticancer Drug Screen. Data for the sgs1 strain (AID 173);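 note: 0% = growth of vehicle-only control cultures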; conditions: S. cerevisiae sgs1 mutant, stronger effect = higher value
Summary of the method: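 Treat defined-mutant yeast with compound; measure growth; calculate inhibition relative to vehicle-treated cells.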

[13] = NCI Yeast Anticancer Drug Screen. Data for the rad18 strain (AID 177); conditions: S. cerevisiae rad18 mutant growth inhibition, stronger effect = higher value
Summary of the method: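 A genetically defined yeast mutant impaired in DNA damage repair was treated with test compounds, then its growth was measured against cultures receiving vehicle alone.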

[14] = NCI Yeast Anticancer Drug Screen. Data for the rad14 strain (AID 159);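 note: 0% = growth of vehicle-treated control cultures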; conditions: S. cerevisiae rad14 strain growth inhibition, stronger effect = higher value
Summary of the method: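 Vehicle-treated cultures served as the baseline for growth inhibition of a DNA repair-mutant yeast strain exposed to each compound.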

[15] = at 5.0 µM (retest, dose inferred, filed as 0.5)
[16] = at 50.0 µM (retest, dose inferred, filed as 5.0)

Measured: growth inhibition

CC(C)c1ccc(O)c(=O)cc1
inactive: [1]; [15] 6% and 0% | [1]; [16] 42% and 28% and -1% | [2]; [15] 2% and -1% | [2]; [16] 50% and 57% and 7% | [3]; [15] 4% and 6% | [3]; [16] 42% and 31% and 1% | [4]; [15] 6% and 5% and -1% | [4]; [16] 21% and 15% and 2% | [5]; [15] 0% and -1% and -5% | [5]; [16] 48% and 56% and -2% | [6]; [15] 5% and 6% and 2% | [6]; [16] 45% and 43% and -2%
active: [1]; at 50.0 µM 91.8% and 92.7% and 92.8% | [2]; at 50.0 µM 93.8% and 94.7% and 94.6% | [3]; at 50.0 µM 93.5% and 94% and 93% | [4]; at 50.0 µM 91.3% and 90.5% and 91.5% | [5]; at 50.0 µM 92.7% and 93.3% and 92.8% | [6]; at 50.0 µM 91.2% and 92.4% and 92.1%

CN(NC(=O)/C(=C/C=C/c1ccccc1)NC(=O)c1ccccc1)C1=C(Cl)C(=O)[N+](c2ccccc2)=CC1
inactive: [7]; at 1.2 µM 0% | [7]; at 3.7 µM 2% | [7]; at 11.0 µM 15% | [7]; at 33.0 µM 38% | [7]; at 100.0 µM 40% | [8]; at 1.2 µM 1% | [8]; at 3.7 µM 7% | [8]; at 11.0 µM 37% | [8]; at 33.0 µM 69% | [1]; at 1.2 µM -4% | [1]; at 3.7 µM -1% | [1]; [15] -3% | [1]; at 11.0 µM 34% | [1]; at 33.0 µM 63% | [1]; [16] 30% | [1]; at 50.0 µM 58.1% | [1]; at 100.0 µM 67% | [2]; at 1.2 µM 0% | [2]; at 3.7 µM 6% | [2]; [15] -12% | [2]; at 11.0 µM 16% | [2]; at 33.0 µM 37% | [2]; [16] 2% | [2]; at 50.0 µM 35.2% | [2]; at 100.0 µM 49% | [9]; at 1.2 µM -1% | [9]; at 3.7 µM 5% | [9]; at 11.0 µM 19% | [9]; at 33.0 µM 40% | [9]; at 100.0 µM 44% | [4]; [15] 30% | [4]; [16] 35% | [4]; at 50.0 µM 15.8% | [5]; at 1.2 µM 1% | [5]; at 3.7 µM 11% | [5]; [15] -5% | [5]; at 11.0 µM 33% | [5]; at 33.0 µM 53% | [5]; at 100.0 µM 49% | [10]; at 1.2 µM -3% | [10]; at 3.7 µM 0% | [10]; at 11.0 µM 19% | [10]; at 33.0 µM 42% | [10]; at 100.0 µM 43% | [11]; at 1.2 µM 2% | [11]; at 3.7 µM 8% | [11]; at 11.0 µM 37% | [11]; at 33.0 µM 61% | [11]; at 100.0 µM 63% | [12]; at 1.2 µM 1% | [12]; at 3.7 µM 5% | [12]; at 11.0 µM 27% | [12]; at 100.0 µM 69% | [6]; [15] -2% | [6]; [16] 18% | [13]; at 1.2 µM 1% | [13]; at 3.7 µM 26%
active: [8]; at 100.0 µM 79% | [5]; [16] 72% | [5]; at 50.0 µM 70.4% | [12]; at 33.0 µM 70% | [6]; at 50.0 µM 84.4% | [13]; at 11.0 µM 77% | [13]; at 33.0 µM 90% | [13]; at 100.0 µM 87%

O=C(Cc1ccccc1)c1ccc(O)cc1
active: [7]; at 100.0 µM 87% | [8]; at 100.0 µM 71% | [1]; [15] 81% | [1]; at 33.0 µM 74% | [1]; [16] 99% | [1]; at 50.0 µM 83.5% | [1]; at 100.0 µM 85% | [2]; [15] 78% | [2]; at 33.0 µM 70% | [2]; [16] 98% | [2]; at 50.0 µM 91.5% | [2]; at 100.0 µM 91% | [14]; at 100.0 µM 89% | [9]; at 100.0 µM 85% | [4]; [16] 90% | [5]; [16] 97% | [5]; at 50.0 µM 92.7% | [5]; at 100.0 µM 89% | [11]; at 100.0 µM 89% | [12]; at 100.0 µM 88% | [6]; [16] 99% | [6]; at 50.0 µM 86.1% | [13]; at 100.0 µM 89%
inactive: [7]; at 1.2 µM -20% | [7]; at 3.7 µM -8% | [7]; at 11.0 µM 5% | [7]; at 33.0 µM 63% | [8]; at 1.2 µM 11% | [8]; at 3.7 µM 10% | [8]; at 11.0 µM -3% | [8]; at 33.0 µM 40% | [1]; at 1.2 µM -15% | [1]; at 3.7 µM -21% | [1]; at 11.0 µM 17% | [2]; at 1.2 µM -24% | [2]; at 3.7 µM -15% | [2]; at 11.0 µM 20% | [14]; at 1.2 µM -13% | [14]; at 3.7 µM -25% | [14]; at 11.0 µM -5% | [14]; at 33.0 µM 62% | [9]; at 1.2 µM 5% | [9]; at 3.7 µM 15% | [9]; at 11.0 µM 22% | [9]; at 33.0 µM 53% | [4]; [15] 36% | [4]; at 50.0 µM 62.6% | [5]; at 1.2 µM -11% | [5]; at 3.7 µM -14% | [5]; [15] 44% | [5]; at 11.0 µM 24% | [5]; at 33.0 µM 69% | [11]; at 1.2 µM -13% | [11]; at 3.7 µM 0% | [11]; at 11.0 µM 23% | [11]; at 33.0 µM 68% | [12]; at 1.2 µM -15% | [12]; at 3.7 µM -39% | [12]; at 11.0 µM -5% | [12]; at 33.0 µM 59% | [6]; [15] 56% | [13]; at 1.2 µM -34% | [13]; at 3.7 µM -41% | [13]; at 11.0 µM -11% | [13]; at 33.0 µM 69%
